# In PubChem BioAssay (NCI):
# This is part of a sample that, as a whole, favours compounds with a hit. Of some 83,000 tested, about 20% had one in any assay.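 Treatment: one concentration, 48 hours, 96-well format. Scoring: percent growth, with anything below 10 considered active.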 Activity calls are given as the source filed them.
# Test system: MDA-MB-468 breast
# Assay: NCI-60 one-dose screen, 48 h (100 = growth as untreated, 0 = no growth, -100 = all killed)
# Settings: 10 µM unless noted
row,Compound,growth
1,Cc1ccc(-n2nc3c(c(C#N)c2=O)CC(c2ccccc2[N+](=O)[O-])C([N+](=O)[O-])=C3O)cc1 (centres undefined),94% (inactive)
2,CCc1ccc(-c2nnc(COc3ccc(-c4nc5ccc(C)cc5[nH]4)cc3OC)o2)cc1,63.1% (inactive)
3,Cc1ccc2c3c(c(=O)[nH]c2c1)C1(C(C#N)=C(N)O3)c2cc(Br)ccc2-c2ccc(Br)cc21,6.75% (active)
4,COCCN(C(=O)Cc1cccs1)C(C(=O)NCc1ccc(OC)cc1)c1ccc(C(C)C)cc1 (centres undefined),90.7% (inactive)
5,COC(=O)c1nc(=S)[nH]c(C(=O)OC)c1C(=O)c1ccccc1,97.3% (inactive)
6,N=C(N)c1ccc(-c2ccc(/C=C/c3ccccc3)s2)cc1,-67.3% (active)
7,CSc1n(Cc2ccc3ccccc3c2)c(C)c[n+]1Cc1ccc2ccccc2c1,-47.5% (active)
8,O=C(NOC(=O)c1ccccc1)c1ccccc1,105% (inactive)
9,O=C1OC(c2ccccc2)C(O)=C1c1ccccc1 (centres undefined),108% (inactive)
10,CCN(CC)CC(O)c1cc(-c2ccc(Cl)cc2)nc2cc(Cl)ccc12 (centres undefined),-76.9% (active)
11,CCc1c(C)c2cc3nc(NCc4ccccc4)oc3c(C)c2oc1=O,68.2% (inactive)
12,COc1cc2cc(Oc3cccc(NC(=O)Nc4cc(C(F)(F)F)cc(C(F)(F)F)c4)c3)c(C)nc2cc1OC,-8.12% (active)
13,CC1=C(C(=O)Nc2ccc(F)cc2)C(c2ccccc2)C2=C(CC(C)(C)CC2=O)N1 (centres undefined),67.7% (inactive)
14,CCOc1ccc2nc(-c3cccc(OCC(=O)NC(C)C)c3)nc(Nc3ccc(-c4cn[nH]c4)cc3)c2c1,21% (inactive)
